# Experimental data reported in the supplement of paper PMC12282887.
# ± gives the standard deviation of the averaged measurements.
# What was measured:
# Assay in all cases: promoter activity interaction Z-score (Lux/OD deviation from empty-vector control); higher = stronger promoter induction by the compound
# [1] = system: E. coli BW25113 acrABp lux reporter
# Outline: (§1)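 E. coli BW25113 luxCDABE reporter strains grew at 37°C in 40 µl LB Lennox in 384-well plates, with OD600 and luminescence read every 30 min for 12 h. After integration over 0–8 h for wild type or 1–9 h for deletion strains, wells under 10% of the median growth value were removed. Each score is the Z-transformed residual of growth-normalised luminescence fitted against a control.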
# [2] = system: E. coli BW25113 micFp lux reporter
# Outline: as §1
# [3] = system: E. coli BW25113 ompFp lux reporter
# Outline: as §1
# [4] = system: E. coli BW25113 robp lux reporter
# Outline: as §1
# [5] = system: E. coli BW25113 soxSp lux reporter
# Outline: as §1
# [6] = system: E. coli BW25113 tolCp lux reporter
# Outline: as §1
# [7] = 24.5 µg/ml, genetic background: wild type
# [8] = 24.5 µg/ml, genetic background: ΔmarA
# [9] = 24.5 µg/ml, genetic background: Δrob
# [10] = 24.5 µg/ml, genetic background: ΔsoxS
# [11] = 49.1 µg/ml, genetic background: wild type
# [12] = 49.1 µg/ml, genetic background: ΔmarA
# [13] = 49.1 µg/ml, genetic background: Δrob
# [14] = 49.1 µg/ml, genetic background: ΔsoxS
# [15] = 98.1 µg/ml, genetic background: wild type
# [16] = 98.1 µg/ml, genetic background: ΔmarA
# [17] = 98.1 µg/ml, genetic background: Δrob
# [18] = 98.1 µg/ml, genetic background: ΔsoxS
# [19] = 196.3 µg/ml, genetic background: wild type
# [20] = 196.3 µg/ml, genetic background: ΔmarA
# [21] = 196.3 µg/ml, genetic background: Δrob
# [22] = 196.3 µg/ml, genetic background: ΔsoxS
compound,measurement,setting,value
C[C@H](CCC(=O)O)[C@H]1CC[C@H]2[C@@H]3CC[C@@H]4C[C@H](O)CC[C@]4(C)[C@H]3C[C@H](O)[C@]12C [Deoxycholic acid],promoter activity interaction Z-score,[1]; [7],-0.00545 ± 0.031
same,promoter activity interaction Z-score,[1]; [8],1.57 ± 0.29
same,promoter activity interaction Z-score,[1]; [9],-0.132 ± 0.14
same,promoter activity interaction Z-score,[1]; [10],-0.386 ± 0.27
same,promoter activity interaction Z-score,[1]; [11],-0.226 ± 0.0089
same,promoter activity interaction Z-score,[1]; [12],0.503 ± 0.52
same,promoter activity interaction Z-score,[1]; [13],-0.0467 ± 0.16
same,promoter activity interaction Z-score,[1]; [14],-0.057 ± 0.47
same,promoter activity interaction Z-score,[1]; [15],0.106 ± 0.28
same,promoter activity interaction Z-score,[1]; [16],1.38 ± 1.5
same,promoter activity interaction Z-score,[1]; [17],-0.154 ± 0.21
same,promoter activity interaction Z-score,[1]; [18],0.252 ± 0.27
same,promoter activity interaction Z-score,[1]; [19],-0.41 ± 0.14
same,promoter activity interaction Z-score,[1]; [20],0.181 ± 0.34
same,promoter activity interaction Z-score,[1]; [21],-0.162 ± 0.13
same,promoter activity interaction Z-score,[1]; [22],-0.502 ± 0.59
same,promoter activity interaction Z-score,[2]; [7],-0.343 ± 0.23
same,promoter activity interaction Z-score,[2]; [8],0.0199 ± 0.11
same,promoter activity interaction Z-score,[2]; [9],0.0283 ± 0.0044
same,promoter activity interaction Z-score,[2]; [10],-0.264 ± 0.083
same,promoter activity interaction Z-score,[2]; [11],-0.355 ± 0.065
same,promoter activity interaction Z-score,[2]; [12],0.175 ± 0.087
same,promoter activity interaction Z-score,[2]; [13],-0.0435 ± 0.061
same,promoter activity interaction Z-score,[2]; [14],-0.146 ± 0.02
same,promoter activity interaction Z-score,[2]; [15],0.114 ± 0.12
same,promoter activity interaction Z-score,[2]; [16],0.0675 ± 0.083
same,promoter activity interaction Z-score,[2]; [17],-0.0555 ± 0.049
same,promoter activity interaction Z-score,[2]; [18],0.221 ± 0.023
same,promoter activity interaction Z-score,[2]; [19],0.0636 ± 0.083
same,promoter activity interaction Z-score,[2]; [20],0.21 ± 0.12
same,promoter activity interaction Z-score,[2]; [21],-0.134 ± 0.011
same,promoter activity interaction Z-score,[2]; [22],-0.044 ± 0.02
same,promoter activity interaction Z-score,[3]; [7],-0.553 ± 0.23
same,promoter activity interaction Z-score,[3]; [8],-1.03 ± 0.14
same,promoter activity interaction Z-score,[3]; [9],-0.889 ± 0.033
same,promoter activity interaction Z-score,[3]; [10],-0.771 ± 0.0099
same,promoter activity interaction Z-score,[3]; [11],-0.241 ± 0.37
same,promoter activity interaction Z-score,[3]; [12],-0.568 ± 0.061
same,promoter activity interaction Z-score,[3]; [13],-0.421 ± 0.46
same,promoter activity interaction Z-score,[3]; [14],-0.619 ± 0.45
same,promoter activity interaction Z-score,[3]; [15],0.192 ± 0.079
same,promoter activity interaction Z-score,[3]; [16],-1.07 ± 0.24
same,promoter activity interaction Z-score,[3]; [17],-0.618 ± 0.14
same,promoter activity interaction Z-score,[3]; [18],-0.316 ± 0.15
same,promoter activity interaction Z-score,[3]; [19],-0.117 ± 0.52
same,promoter activity interaction Z-score,[3]; [20],-0.473 ± 0.02
same,promoter activity interaction Z-score,[3]; [21],-0.582 ± 0.058
same,promoter activity interaction Z-score,[3]; [22],-0.78 ± 0.4
same,promoter activity interaction Z-score,[4]; [7],0.346 ± 0.23
same,promoter activity interaction Z-score,[4]; [8],-0.527 ± 0.51
same,promoter activity interaction Z-score,[4]; [9],0.184 ± 0.84
same,promoter activity interaction Z-score,[4]; [10],-0.0515 ± 0.27
same,promoter activity interaction Z-score,[4]; [11],0.0327 ± 0.23
same,promoter activity interaction Z-score,[4]; [12],0.517 ± 0.54
same,promoter activity interaction Z-score,[4]; [13],0.31 ± 0.44
same,promoter activity interaction Z-score,[4]; [14],0.767 ± 0.39
same,promoter activity interaction Z-score,[4]; [15],0.553 ± 0.54
same,promoter activity interaction Z-score,[4]; [16],0.501 ± 0.48
same,promoter activity interaction Z-score,[4]; [17],0.729 ± 1.3
same,promoter activity interaction Z-score,[4]; [18],-0.0126 ± 0.038
same,promoter activity interaction Z-score,[4]; [19],0.502 ± 0.87
same,promoter activity interaction Z-score,[4]; [20],0.13 ± 0.13
same,promoter activity interaction Z-score,[4]; [21],-0.399 ± 0.066
same,promoter activity interaction Z-score,[4]; [22],0.439 ± 0.14
same,promoter activity interaction Z-score,[5]; [7],0.0465 ± 0.031
same,promoter activity interaction Z-score,[5]; [8],-0.0486 ± 0.044
same,promoter activity interaction Z-score,[5]; [9],0.0418 ± 0.059
same,promoter activity interaction Z-score,[5]; [10],-0.115 ± 0.036
same,promoter activity interaction Z-score,[5]; [11],0.0154 ± 0.03
same,promoter activity interaction Z-score,[5]; [12],-0.092 ± 0.13
same,promoter activity interaction Z-score,[5]; [13],-0.0215 ± 0.03
same,promoter activity interaction Z-score,[5]; [14],-0.228 ± 0.12
same,promoter activity interaction Z-score,[5]; [15],0.124 ± 0.18
same,promoter activity interaction Z-score,[5]; [16],-0.348 ± 0.085
same,promoter activity interaction Z-score,[5]; [17],-0.0505 ± 0.11
same,promoter activity interaction Z-score,[5]; [18],-0.203 ± 0.29
same,promoter activity interaction Z-score,[5]; [19],-0.0569 ± 0.038
same,promoter activity interaction Z-score,[5]; [20],-0.335 ± 0.053
same,promoter activity interaction Z-score,[5]; [21],-0.26 ± 0.051
same,promoter activity interaction Z-score,[5]; [22],-0.515 ± 0.0068
same,promoter activity interaction Z-score,[6]; [7],0.918 ± 0.69
same,promoter activity interaction Z-score,[6]; [8],0.218 ± 0.13
same,promoter activity interaction Z-score,[6]; [9],1.08 ± 1.6
same,promoter activity interaction Z-score,[6]; [10],0.883 ± 0.56
same,promoter activity interaction Z-score,[6]; [11],0.21 ± 0.56
same,promoter activity interaction Z-score,[6]; [12],0.972 ± 1.2
same,promoter activity interaction Z-score,[6]; [13],0.2888 ± 0.00083
same,promoter activity interaction Z-score,[6]; [14],-0.388 ± 0.38
same,promoter activity interaction Z-score,[6]; [15],0.816 ± 0.38
same,promoter activity interaction Z-score,[6]; [16],0.304 ± 0.81
same,promoter activity interaction Z-score,[6]; [17],0.00196 ± 0.37
same,promoter activity interaction Z-score,[6]; [18],1.18 ± 1.1
same,promoter activity interaction Z-score,[6]; [19],-0.28 ± 1.4
same,promoter activity interaction Z-score,[6]; [20],-0.467 ± 0.27
same,promoter activity interaction Z-score,[6]; [21],-0.148 ± 0.072
same,promoter activity interaction Z-score,[6]; [22],-0.718 ± 1.1
